Test results reported in PMC13494018.
Values without a mark were called inactive. No rule for the calls is given here.

biological target: CD276, Q5ZPR3
Sequence (Q5ZPR3 whole entry): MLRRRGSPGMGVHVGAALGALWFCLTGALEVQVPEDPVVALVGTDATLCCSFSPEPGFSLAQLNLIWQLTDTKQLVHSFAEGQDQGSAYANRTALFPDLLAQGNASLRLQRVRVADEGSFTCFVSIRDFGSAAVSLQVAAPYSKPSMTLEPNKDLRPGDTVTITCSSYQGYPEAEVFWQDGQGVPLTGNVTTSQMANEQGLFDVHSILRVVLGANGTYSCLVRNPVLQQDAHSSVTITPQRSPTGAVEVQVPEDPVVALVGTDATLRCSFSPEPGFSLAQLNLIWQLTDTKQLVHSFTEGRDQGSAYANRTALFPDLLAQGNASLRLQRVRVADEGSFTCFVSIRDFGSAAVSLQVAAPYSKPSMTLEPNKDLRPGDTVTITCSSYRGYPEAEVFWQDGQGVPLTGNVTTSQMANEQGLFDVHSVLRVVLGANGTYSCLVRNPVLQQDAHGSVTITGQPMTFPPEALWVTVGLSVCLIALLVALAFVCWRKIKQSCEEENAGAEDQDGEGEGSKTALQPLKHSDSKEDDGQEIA

Row | Binder | binding in a display sort
1 | design_611_394c5ea9-a0d3-47c4-9d48-89ba6a28fdd0_1451_dldesign_0_cycle1_af2pred (protein) AQAIEVANKTAAAMKKQAEALAAEGEANPETAWKHYETAAKLYEIAADMVAAAGGDPAVAAALKAKAAEYKAKAKAAKAA | not found
2 | design_610_f34cc193-997c-4684-af32-2a8002718429_1816_dldesign_0_cycle1_af2pred (protein) AEAEALAAQARAHAHKALQEVSLGGDQAEADAHLAKAEEYAAQAKALDPEIGAQTQKIIDQYKALMAQAR | not found
3 | design_610_f34cc193-997c-4684-af32-2a8002718429_1172_dldesign_0_cycle1_af2pred (protein) LTEEEAKKLLADAKQLLELAEAALADPRFARTAITAADQAAALAKEAAKHPKVAAEAKALAARAEEVRKAAEEAAA | not found
4 | design_611_394c5ea9-a0d3-47c4-9d48-89ba6a28fdd0_1178_dldesign_0_cycle1_af2pred (protein) AELLAAAGELAVEAARYAAEADRFGPEAAPAAELFREAQKLAVQANQNPATAAEYYAKAKELMKKGKELMKKAKA | not found
5 | design_611_394c5ea9-a0d3-47c4-9d48-89ba6a28fdd0_1101_dldesign_0_cycle1_af2pred (protein) MGGELLLDVMRAAAEAQREIAELGKEKGIPEEVTQALINRVSAAVAAVAKAAIAGDDAAKAAAAAARAAIDATLAEARAL | not found
6 | design_611_394c5ea9-a0d3-47c4-9d48-89ba6a28fdd0_1283_dldesign_0_cycle1_af2pred (protein) DTAAAQGLLAGVQAFTRRRFEAAERALRAGDREAMLAAARDLETAADIAEATAKQVPPALAAQAQALAKQARERAEEARRAAEA | not found
7 | design_611_394c5ea9-a0d3-47c4-9d48-89ba6a28fdd0_940_dldesign_0_cycle1_af2pred (protein) MKVEEAGNKAKALLVATANAAIAADPARAQEIAKKMAEGIEKIDKLTEEEKKKLDEYSEEEQAKKVEELGKELAKEIA | not found
8 | design_610_f34cc193-997c-4684-af32-2a8002718429_2276_dldesign_0_cycle1_af2pred (protein) AAAAAAAAAEAAARAARAKEVGQKTLDAVAARAKELGARSPALGEAEQLRLKSTAAVLAGDEAAAKAYAAQAGAILAAA | not found
9 | design_611_394c5ea9-a0d3-47c4-9d48-89ba6a28fdd0_1184_dldesign_0_cycle1_af2pred (protein) GEAARERGEELVKEAEAALAAAKAAAAADPAAGLAAANAAIGLAVERMEELARLGPEARPAIERLTAIATELSKLALALKAAL | not found
10 | design_611_394c5ea9-a0d3-47c4-9d48-89ba6a28fdd0_881_dldesign_0_cycle1_af2pred (protein) GAAEAAKALAKGVAASVKRLAKEGLEEAKKDPEKGRAILENAKTFAEAVKATDPEIGDKALKYVEEAKKEAEKIVKE | not found
11 | design_611_394c5ea9-a0d3-47c4-9d48-89ba6a28fdd0_1130_dldesign_0_cycle1_af2pred (protein) MEEELKKISQAAAQAQQAAIDAKDPALRAELAQAAVEIMKLMDKAAKSTPEEAKKLAEEAEKIAEEAQKKAKASG | not found
12 | design_611_394c5ea9-a0d3-47c4-9d48-89ba6a28fdd0_498_dldesign_0_cycle1_af2pred (protein) AAAATLAQVKELIAQAKADPANAAALLSQAIRLAVTTAIAAAAAGDTAAAVALSQAAIEAMKALDEVSKAA | not found
13 | design_611_394c5ea9-a0d3-47c4-9d48-89ba6a28fdd0_317_dldesign_0_cycle1_af2pred (protein) AEAIQKANDALQEALDYLKEMSEIAKTEKLQEAVKQIQEKVGKAAQYAIDAVKNPEKAAEYAKKAKEEAEKAKEIYEKAKKES | not found
14 | design_611_394c5ea9-a0d3-47c4-9d48-89ba6a28fdd0_577_dldesign_0_cycle1_af2pred (protein) VAAQLAAAQAKVDDVTAKVAEAKAAAKADPAEGVKIANATIGAAIDAMKAAKTYPPEVAAAAIAALSAQLAEASKIAISAQAKLDA | not found
15 | design_611_394c5ea9-a0d3-47c4-9d48-89ba6a28fdd0_264_dldesign_0_cycle1_af2pred (protein) AADEAAKKAIKQLKASVEAAARNARALAGSPDAPRAVKALKELAKVAAEGALGIAKATKDPEVAKEAKKAAEEIKKIAEETAKEIEA | not found
16 | design_610_f34cc193-997c-4684-af32-2a8002718429_2230_dldesign_0_cycle1_af2pred (protein) SADQAEKQKLLAKFNEVSGEALELMEELTKAGDYETVQQVSRLLGQANGLAVAATDAATAKAALKVAEEALKLAKEALKKA | not found
17 | design_611_394c5ea9-a0d3-47c4-9d48-89ba6a28fdd0_637_dldesign_0_cycle1_af2pred (protein) SEETKEVAEAAVNAAEQAIKLAKELGDKEIEEKAKKLKEEAKKAAKKGAEALPEAKKLAREAFTLAAKALALYAKAKA | not found
18 | design_611_394c5ea9-a0d3-47c4-9d48-89ba6a28fdd0_705_dldesign_0_cycle1_af2pred (protein) AEAQEQAKKEYEKAKAVADAALATAKATGDVTAQQAKVLDAAIEAAKKAQELGDGETANKVMQVATKAMTAMAAAG | not found
19 | design_610_f34cc193-997c-4684-af32-2a8002718429_1156_dldesign_0_cycle1_af2pred (protein) NPLVKQAEKNYKKAKEMAELGLASTDPLAIRSYAAFGDSLYNNAAELLKKAGKEEEAKKVEAEGEEKKAALLAKAKAAA | not found

Row | Binder | binding in a display sort
20 | design_611_394c5ea9-a0d3-47c4-9d48-89ba6a28fdd0_579_dldesign_0_cycle1_af2pred (protein) DAAAQSKALQAQVAQAQALVEQARAAAADPARARALALQAFRQAQAVNRQAIALGDTATAAAAGEVMVAAARVLAA | not found
21 | design_610_f34cc193-997c-4684-af32-2a8002718429_2117_dldesign_0_cycle1_af2pred (protein) AAAAETASKAGEATIEALKAGAEAARLAEELGLDPAPYHQKAAQAIAALQAGEGSLETVTALKEELEKAAKELKEKV | not found
22 | design_610_f34cc193-997c-4684-af32-2a8002718429_1694_dldesign_0_cycle1_af2pred (protein) AAAAAELALRSAEALLRSARENAAAGTISPEGLRGAAEVIKDLARYAGELGGPEAAARAEELIAEADAVVA | not found
23 | design_610_f34cc193-997c-4684-af32-2a8002718429_1476_dldesign_0_cycle1_af2pred (protein) ARAAAIAEEAVRFANAASARALAAAVKTTPEANAQITALVVQLLEEADRARKATDPAEAEAHFEAARALAAEAEAIAAAALA | not found
24 | design_611_394c5ea9-a0d3-47c4-9d48-89ba6a28fdd0_749_dldesign_0_cycle1_af2pred (protein) AAAEAAAERARQAAKAAMKSLTLAYEALGKPEQAKEDIAKVEKAIEEDPEKGAALARELAAQAAREAIKANAA | not found
25 | design_610_f34cc193-997c-4684-af32-2a8002718429_1084_dldesign_0_cycle1_af2pred (protein) SAAQQAKQKALELFEQAAKLAAKYDPKAAEKFNKAKEALQAGDLGGALKYATEGVNILAKNASQEAADEVRAIATQGLISYAQAQILA | not found
26 | design_610_f34cc193-997c-4684-af32-2a8002718429_2398_dldesign_0_cycle1_af2pred (protein) AAAEIARRTVEAGVRQAFAASPEEAERLAENLAKIVEGLAGPEVGERVREIVREGLRLAEKFPEYREEIAEETAERAAELVYEALS | not found
27 | design_610_f34cc193-997c-4684-af32-2a8002718429_2308_dldesign_0_cycle1_af2pred (protein) AAAAEAAAARLAAAKAALAAAQAKGAELAAQSPGAGIGYVWAAAVRLGETLGPEAAALAAQARAAAAAQNRALLAQSAA | not found
28 | design_611_394c5ea9-a0d3-47c4-9d48-89ba6a28fdd0_1121_dldesign_0_cycle1_af2pred (protein) SSSYEEVTAEMAAITAKAQEGVEAAKKDPAEAKKIAAEIAAKAKEIAASGFSEGAAQMAKNAAARVQKVIDAELAK | not found
29 | design_611_394c5ea9-a0d3-47c4-9d48-89ba6a28fdd0_908_dldesign_0_cycle1_af2pred (protein) AAAAARAAAVAAAEAAAAEAIKELKAAAEEAKTATPEEAAKLMNEMLAKASRQALAMQASGDPAAAAAGARLIAAAVEYAKEIDEAIR | not found
30 | design_611_394c5ea9-a0d3-47c4-9d48-89ba6a28fdd0_1238_dldesign_0_cycle1_af2pred (protein) SAADEQAKAIAVASTQSILDQAKKILEEHPEIKEEGEKLVEEIKKLLEKAKTGDAATASKALSESLELYGKLAELAK | not found
31 | design_611_394c5ea9-a0d3-47c4-9d48-89ba6a28fdd0_765_dldesign_0_cycle1_af2pred (protein) SSREGAAQLLLDVAKQAAAALKAAGGDEERAKKILEEAKKAAATTFEETQKALAKAAREAVKYQAAVEAA | not found
32 | design_611_394c5ea9-a0d3-47c4-9d48-89ba6a28fdd0_785_dldesign_0_cycle1_af2pred (protein) LKAEAEKLAKEAAAKAKEAAAAGDAVAALAYQAAANMARSALRADPESAAKLLEVGRALKQQGDATHAAFKA | not found
33 | design_611_394c5ea9-a0d3-47c4-9d48-89ba6a28fdd0_1153_dldesign_0_cycle1_af2pred (protein) MEEKKKKIEEEANKVIEEATKVAELAKKHPAMRPALIAANAAISMANNAIRNIENVESAEKQLKVAKALMEYAKATAKALLAAA | not found
34 | design_610_f34cc193-997c-4684-af32-2a8002718429_1271_dldesign_0_cycle1_af2pred (protein) SGRVRQAQRLVEMAEELVETGEKEEAEKGKQLADAARALAEEALRRGDDPEAAKEVLERAKEVEKRAEEAIKA | not found
35 | design_611_394c5ea9-a0d3-47c4-9d48-89ba6a28fdd0_592_dldesign_0_cycle1_af2pred (protein) DALKLIEAAAKLAKKIGLEEAAKLAEEAAKLLATGDPEAAGQGVLLLSKAYALAAADPKAAEAAALLRAALAAAAKEAIALARAAR | not found
36 | design_610_f34cc193-997c-4684-af32-2a8002718429_1191_dldesign_0_cycle1_af2pred (protein) AEATGQAYADILVQSARSLAAAGASPEDVVQAMDSIAQAAIDELGEEGKKYAAKGAEKAAEEVKKLNPEAAKAVAKRAEELKKQA | not found
37 | design_610_f34cc193-997c-4684-af32-2a8002718429_1550_dldesign_0_cycle1_af2pred (protein) SAAIQEQTAKDWAAVLEAAAARSTEAGIRLARAVAEVFRDDPELAEATAAALTNAEVAAALRAALEEARAAAA | not found
38 | design_610_f34cc193-997c-4684-af32-2a8002718429_1837_dldesign_0_cycle1_af2pred (protein) NQVAAIAAANQALGERAYAEGLALYAADPEANREAARAAFVRAYAYFNAAAGAAIVLGDAAAAAAAQAKAEEAKAHAEALKA | not found
